In all, about 33,000 sequences were measured (“E-score (-0.5 to 0.5)”: median about -0.016, highest 2% from about 0.32 on). What follows is part of a selection rich in the highest values, with near analogues and random picks from the rest.
molecular target: T1, Stp1 (UniProt B3LFK1); test: PBM E-score (8-mer binding enrichment) (E-score (-0.5 to 0.5)); higher = stronger / more preferred TF binding; details: protein concentration: 200 nM; construct: GST-full length
T1 sequence: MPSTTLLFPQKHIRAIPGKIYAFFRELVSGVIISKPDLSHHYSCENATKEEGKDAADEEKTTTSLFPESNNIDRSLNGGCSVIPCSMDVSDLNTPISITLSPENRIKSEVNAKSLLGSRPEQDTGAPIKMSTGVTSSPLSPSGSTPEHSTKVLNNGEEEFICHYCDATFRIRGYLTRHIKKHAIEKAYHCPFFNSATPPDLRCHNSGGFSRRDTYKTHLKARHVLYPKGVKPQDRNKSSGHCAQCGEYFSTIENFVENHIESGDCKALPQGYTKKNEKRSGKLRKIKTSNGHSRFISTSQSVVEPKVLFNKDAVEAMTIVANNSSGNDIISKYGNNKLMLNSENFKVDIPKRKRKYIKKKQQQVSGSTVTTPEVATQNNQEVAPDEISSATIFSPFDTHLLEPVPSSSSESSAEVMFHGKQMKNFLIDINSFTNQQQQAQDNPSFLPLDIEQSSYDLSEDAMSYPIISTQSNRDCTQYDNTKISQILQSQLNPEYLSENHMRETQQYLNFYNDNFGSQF
Method: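 Universal 'all 10-mer' protein binding microarrays (Agilent AMADID 015681) probed with GST-tagged S. cerevisiae TFs (full-length or DBD) made by in vitro transcription/translation (PURExpress), about 100-200 nM. Bound TF was detected with fluorescent anti-GST. Each ungapped 8-mer (which stands for itself and its reverse complement) is scored by the PBM enrichment score (E-score), a modified Wilcoxon-Mann-Whitney statistic from -0.5 to +0.5, computed with the Universal PBM Analysis Suite. Scale: above 0.35 generally sequence-specific binding.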

Row | Sequence | PBM E-score
1 | AGGCTGTA | 0.0388
2 | GTGCGGAA | 0.132
3 | CTCCTGCA | -0.244
4 | CCAGTGAA | -0.0703
5 | CCCTTGTA | -0.178
6 | AGCCGCTA | 0.119
7 | CCTCTCCC | -0.253
8 | CGGCCGCA | 0.325
9 | GTGGCACA | 0.125
10 | ATTCGCCC | -0.0713
11 | AACTGAGC | -0.0352
12 | CGGCTCAC | 0.213
13 | TACCGTAA | 0.0576
14 | CGTGCCTA | 0.184
15 | GATGCCCC | -0.129
16 | ACGCCGGA | 0.00769
17 | CATGGCGA | -0.0243
18 | ATTCCTCA | 0.0196
19 | CCGGCAAC | 0.0817
20 | AAGCTCAA | -0.135
21 | AATGTGGC | 0.158
22 | AGGCTATG | -0.196

Row | Sequence | PBM E-score
23 | CGTGGCAG | 0.239
24 | ATACGCCG | 0.381
25 | GCGTGAGC | 0.193
26 | CGCCTTAA | 0.211
27 | GAAAGGCC | 0.272
28 | GCGGCCAA | 0.161
29 | ATGCGGCA | 0.467
30 | AGGTGAAG | -0.132
31 | CCGCGGGC | 0.215
32 | GGGCGAAC | 0.0424
33 | GGAAAGGA | -0.0901
34 | AGCCGTCC | 0.308
35 | AAGGCCGT | 0.358
36 | CAGACGGC | 0.42
37 | AACGGGGC | 0.186
38 | AAGCCGCC | 0.177
39 | ACAGGTAG | -0.126
40 | CCGCGTGC | 0.329
41 | ACATGCCG | 0.369
42 | ATGCCACG | 0.275
43 | AAGGATGC | -0.187
44 | CTGCGCCA | 0.106

Row | Sequence | PBM E-score
45 | AGTATATA | 0.363
46 | CGCGCCTA | 0.313
47 | GACTACGC | -0.174
48 | GCTTCATA | 0.0285
49 | ACGTATAA | 0.113
50 | ATCTGCAA | -0.145
51 | ATTTCGCC | 0.336
52 | GGAGATAC | -0.0561
53 | CCCATGCC | -0.0109
54 | ACACGGAG | 0.295
55 | ACAGGGCG | 0.351
56 | ATGGGAAC | -0.132
57 | GAGGTCAC | -0.123
58 | CTCACCCC | 0.0927
59 | ATTGCTAC | 0.0429
60 | AAGCCCCT | -0.287
61 | AAAGTCTG | -0.115
62 | AGCCATCC | 0.0193
63 | GCCTTGTA | 0.354
64 | ACCTGATG | -0.102
65 | ACGGCAGT | 0.403
66 | ATCGCGGC | 0.238

Row | Sequence | PBM E-score
67 | ATATGCCG | 0.347
68 | CGGATAGA | 0.228
69 | TCACGGCA | 0.401
70 | TATGCATA | 0.00403
71 | CGGCAAAG | 0.264
72 | CACCCAGA | -0.257
73 | AAGTCTCG | -0.199
74 | CGCAAGTC | -0.309
75 | ACAGTCTA | -0.00216
76 | GGGCGTCA | -0.037
77 | AGTCGAAC | -0.146
78 | AGGCGGGG | 0.023
79 | CAGCTAAC | -0.171
80 | AAGCGGCT | 0.354
81 | AGCACCGA | 0.0493
82 | AGTAAGGC | 0.163
83 | GTGGCGTA | 0.0488
84 | CTAGGTTA | 0.00212
85 | GGCCGTTA | 0.1
86 | CGCCGTAG | 0.465
87 | CCCTACAG | -0.178

— the supplement of paper PMC3334620
